# Active and inactive are the calls of the source.
# How the values were obtained:
# [1] = small molecules captured by biotinylated probe aFSTL3 – biochemical, small-molecule microarray, fluorescence 635/667, stem cell growth factor project, primary screen (AID 1064); details: higher = more signal;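 also: measures binding of the biotinylated anti-FSTL3 antibody to printed compounds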
# [2] = binders from COS7 lysate, DM2A8 probe, primary screen, torsin A project, cell lysate, small-molecule microarray, fluorescence 635/667 (AID 1065); details: higher = more signal, COS7 lysate expressing mutant human TOR1A
# [3] = small molecules captured by biotinylated probe aFGF2 – biochemical, small-molecule microarray, fluorescence 635/667, stem cell growth factor project, primary screen (AID 1067); details: higher = more signal;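 also: measures binding of biotinylated aFGF2 protein to printed compounds on slides; z-score merges feature fluorescence and signal-to-noise across triplicate slides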
# [4] = small molecules captured by biotinylated probe aFGF10 – biochemical, small-molecule microarray, fluorescence 635/667, stem cell growth factor project, primary screen (AID 1071); details: higher = more signal;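 also: score merges 667 nm spot intensity and signal to noise from triplicate slides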
# [5] = biological target: Neurogenic locus notch homolog protein 2 (Homo sapiens) (UniProt Q04721); test: small molecules binding Notch2 protein – biochemical, small-molecule microarray, 635 nm fluorescence, stem cell growth factors, primary screen (AID 1073); details: higher = more signal
# [6] = biological target: Pro-neuregulin-1, membrane-bound isoform (Homo sapiens) (UniProt Q02297); test: small molecules binding neuregulin-1 protein – biochemical, small-molecule microarray, fluorescence 635/667, psychiatric disease protein project, primary screen (AID 1075); details: NRG1 binding, 635 nm fluorescence, higher = more signal;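 also: score combines 667 nm spot fluorescence with signal to noise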
# Pro-neuregulin-1, membrane-bound isoform (Homo sapiens), sequence (Q02297 whole entry, looked up, the tested form may be a part, canonical isoform): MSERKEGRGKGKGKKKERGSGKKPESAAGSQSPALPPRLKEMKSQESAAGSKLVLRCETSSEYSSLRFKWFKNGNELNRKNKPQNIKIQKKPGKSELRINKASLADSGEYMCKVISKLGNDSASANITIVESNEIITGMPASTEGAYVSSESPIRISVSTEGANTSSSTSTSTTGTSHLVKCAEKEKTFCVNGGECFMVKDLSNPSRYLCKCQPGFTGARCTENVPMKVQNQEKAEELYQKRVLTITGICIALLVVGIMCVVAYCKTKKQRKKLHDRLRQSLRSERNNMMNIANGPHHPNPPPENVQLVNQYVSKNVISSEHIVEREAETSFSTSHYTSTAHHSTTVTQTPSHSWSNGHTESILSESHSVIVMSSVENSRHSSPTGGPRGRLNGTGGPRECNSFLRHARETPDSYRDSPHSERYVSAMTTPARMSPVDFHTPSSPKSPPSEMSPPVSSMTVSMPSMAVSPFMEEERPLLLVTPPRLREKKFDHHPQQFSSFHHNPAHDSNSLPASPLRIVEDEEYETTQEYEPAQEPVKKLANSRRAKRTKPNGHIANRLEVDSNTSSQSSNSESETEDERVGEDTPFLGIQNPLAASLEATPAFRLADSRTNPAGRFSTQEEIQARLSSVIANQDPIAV
# [7] = tested on: Neuregulin-1 EGF-like domain; test: small molecules binding NRG1 EGF domain – biochemical, small-molecule microarray, 635 nm fluorescence, primary screen (AID 1081); details: higher = more signal;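 also: binding of the protein to compounds printed on small-molecule microarray slides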
# [8] = FRG1 expression reporter modulators in myotubes – cell-based, C2C12 myotubes, firefly/Renilla luciferase, luminescence, FRG1 inhibition for FSHD, primary screen (AID 1084); details: FRG1 promoter luciferase, higher = more signal, called active from +8 up or from −8 down
# [9] = small molecules captured by biotinylated probe aFST – biochemical, small-molecule microarray, fluorescence 635/667, stem cell growth factor project, primary screen (AID 1086); details: higher = more signal;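 also: score merges 667 nm fluorescence with signal-to-noise of each printed compound spot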
# [10] = binders of probe aHhip on microarray, primary screen, stem cell growth factor project, biochemical, small-molecule microarray, fluorescence 635/667 (AID 1087); details: higher = more signal;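 also: score merges spot fluorescence at 667nm with spot signal to noise ratio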
# [11] = tested on: PRMT1 (protein arginine N-methyltransferase 1); test: small molecules binding arginine methyltransferase PRMT1 – biochemical, small-molecule microarray, 635 nm fluorescence, primary screen (AID 1088); details: higher = more signal;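 also: binding of Prmt1 protein to compounds spotted on small-molecule microarray slides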
# [12] = growth effects on S. cerevisiae YJM789 – YJM789 clinical isolate, OD600, 24 h, basal, primary screen (AID 1089); details: higher = more signal, called active from +8 up or from −8 down;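 also: growth of clinical yeast isolate S. cerevisiae YJM 789 seeded 1000 cells per well; test concentration not given here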
# [13] = S. pombe growth modifiers, basal conditions – strain 972, OD600, 24 h, no modulator, primary screen (AID 1090);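 also: basal condition with compound alone and no growth modifier present; test concentration not given here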; details: S. pombe 972 growth, higher = more signal, called active from +8 up or from −8 down
# [14] = budding yeast growth modifiers under rapamycin – strain BY4716, OD600, 96 h, primary screen (AID 1091); also: test concentration not given here; details: S. cerevisiae BY4716 + rapamycin, higher = more signal, called active from +8 up or from −8 down
# [15] = biological target: Torsin-1A-interacting protein 2 (Homo sapiens) (UniProt Q8NFQ8); test: small molecules binding lysate-expressed LULL1 – cell lysate, human LULL1 lysate, 635/667 nm fluorescence, primary screen (AID 1092); details: small-molecule microarray, hLULL1 lysate binding, 635 nm fluorescence; higher = more signal;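 also: probe is lysate of COS7 cells overexpressing human LULL1; score merges per-feature 667 nm fluorescence with signal-to-noise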
# Torsin-1A-interacting protein 2 (Homo sapiens), sequence (Q8NFQ8 whole entry, looked up): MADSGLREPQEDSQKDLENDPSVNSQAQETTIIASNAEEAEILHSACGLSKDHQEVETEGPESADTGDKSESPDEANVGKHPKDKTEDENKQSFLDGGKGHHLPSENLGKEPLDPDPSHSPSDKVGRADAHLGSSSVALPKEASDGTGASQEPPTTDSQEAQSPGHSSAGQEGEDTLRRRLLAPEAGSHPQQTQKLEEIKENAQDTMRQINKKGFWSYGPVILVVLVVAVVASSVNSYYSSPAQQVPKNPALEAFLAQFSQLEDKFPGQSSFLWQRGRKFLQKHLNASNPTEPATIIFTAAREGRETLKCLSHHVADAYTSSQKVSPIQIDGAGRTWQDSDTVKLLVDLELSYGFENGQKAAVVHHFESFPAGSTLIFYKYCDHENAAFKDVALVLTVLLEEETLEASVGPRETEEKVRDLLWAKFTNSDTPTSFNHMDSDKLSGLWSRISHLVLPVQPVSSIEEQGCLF
# [16] = optical density change of DRC41 E. coli – strain DRC41, OD650, 24 h, E. coli filamentation project, primary screen (AID 1093);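 also: MC1000 strain lacking acrAB efflux and sulA so SOS filamentation is blocked; test concentration not given here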; details: E. coli DRC41 growth, higher = more signal, called active from +8 up or from −8 down
# [17] = probe aLefty2 binding to arrayed compounds – biochemical, biotinylated probe, 635/667 nm fluorescence, primary screen (AID 1094); details: small-molecule microarray, higher = more signal;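 also: score merges spot fluorescence near 667 nm with spot signal-to-noise ratio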
# [18] = tested on: Noggin (protein binding on small-molecule microarray); test: small molecules binding Noggin protein – biochemical, 635/667 nm fluorescence, primary screen (AID 1095); details: 635 nm fluorescence, higher = more signal;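 also: score merges 667 nm feature fluorescence with signal to noise over triplicate slides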
# [19] = biological target: Neurogenic locus notch homolog protein 3 (Homo sapiens) (UniProt Q9UM47); test: small molecules binding NOTCH3 protein – biochemical, 635/667 nm fluorescence, primary screen (AID 1096); details: small-molecule microarray, 635 nm fluorescence, higher = more signal
# Neurogenic locus notch homolog protein 3 (Homo sapiens), sequence (Q9UM47 whole entry, looked up): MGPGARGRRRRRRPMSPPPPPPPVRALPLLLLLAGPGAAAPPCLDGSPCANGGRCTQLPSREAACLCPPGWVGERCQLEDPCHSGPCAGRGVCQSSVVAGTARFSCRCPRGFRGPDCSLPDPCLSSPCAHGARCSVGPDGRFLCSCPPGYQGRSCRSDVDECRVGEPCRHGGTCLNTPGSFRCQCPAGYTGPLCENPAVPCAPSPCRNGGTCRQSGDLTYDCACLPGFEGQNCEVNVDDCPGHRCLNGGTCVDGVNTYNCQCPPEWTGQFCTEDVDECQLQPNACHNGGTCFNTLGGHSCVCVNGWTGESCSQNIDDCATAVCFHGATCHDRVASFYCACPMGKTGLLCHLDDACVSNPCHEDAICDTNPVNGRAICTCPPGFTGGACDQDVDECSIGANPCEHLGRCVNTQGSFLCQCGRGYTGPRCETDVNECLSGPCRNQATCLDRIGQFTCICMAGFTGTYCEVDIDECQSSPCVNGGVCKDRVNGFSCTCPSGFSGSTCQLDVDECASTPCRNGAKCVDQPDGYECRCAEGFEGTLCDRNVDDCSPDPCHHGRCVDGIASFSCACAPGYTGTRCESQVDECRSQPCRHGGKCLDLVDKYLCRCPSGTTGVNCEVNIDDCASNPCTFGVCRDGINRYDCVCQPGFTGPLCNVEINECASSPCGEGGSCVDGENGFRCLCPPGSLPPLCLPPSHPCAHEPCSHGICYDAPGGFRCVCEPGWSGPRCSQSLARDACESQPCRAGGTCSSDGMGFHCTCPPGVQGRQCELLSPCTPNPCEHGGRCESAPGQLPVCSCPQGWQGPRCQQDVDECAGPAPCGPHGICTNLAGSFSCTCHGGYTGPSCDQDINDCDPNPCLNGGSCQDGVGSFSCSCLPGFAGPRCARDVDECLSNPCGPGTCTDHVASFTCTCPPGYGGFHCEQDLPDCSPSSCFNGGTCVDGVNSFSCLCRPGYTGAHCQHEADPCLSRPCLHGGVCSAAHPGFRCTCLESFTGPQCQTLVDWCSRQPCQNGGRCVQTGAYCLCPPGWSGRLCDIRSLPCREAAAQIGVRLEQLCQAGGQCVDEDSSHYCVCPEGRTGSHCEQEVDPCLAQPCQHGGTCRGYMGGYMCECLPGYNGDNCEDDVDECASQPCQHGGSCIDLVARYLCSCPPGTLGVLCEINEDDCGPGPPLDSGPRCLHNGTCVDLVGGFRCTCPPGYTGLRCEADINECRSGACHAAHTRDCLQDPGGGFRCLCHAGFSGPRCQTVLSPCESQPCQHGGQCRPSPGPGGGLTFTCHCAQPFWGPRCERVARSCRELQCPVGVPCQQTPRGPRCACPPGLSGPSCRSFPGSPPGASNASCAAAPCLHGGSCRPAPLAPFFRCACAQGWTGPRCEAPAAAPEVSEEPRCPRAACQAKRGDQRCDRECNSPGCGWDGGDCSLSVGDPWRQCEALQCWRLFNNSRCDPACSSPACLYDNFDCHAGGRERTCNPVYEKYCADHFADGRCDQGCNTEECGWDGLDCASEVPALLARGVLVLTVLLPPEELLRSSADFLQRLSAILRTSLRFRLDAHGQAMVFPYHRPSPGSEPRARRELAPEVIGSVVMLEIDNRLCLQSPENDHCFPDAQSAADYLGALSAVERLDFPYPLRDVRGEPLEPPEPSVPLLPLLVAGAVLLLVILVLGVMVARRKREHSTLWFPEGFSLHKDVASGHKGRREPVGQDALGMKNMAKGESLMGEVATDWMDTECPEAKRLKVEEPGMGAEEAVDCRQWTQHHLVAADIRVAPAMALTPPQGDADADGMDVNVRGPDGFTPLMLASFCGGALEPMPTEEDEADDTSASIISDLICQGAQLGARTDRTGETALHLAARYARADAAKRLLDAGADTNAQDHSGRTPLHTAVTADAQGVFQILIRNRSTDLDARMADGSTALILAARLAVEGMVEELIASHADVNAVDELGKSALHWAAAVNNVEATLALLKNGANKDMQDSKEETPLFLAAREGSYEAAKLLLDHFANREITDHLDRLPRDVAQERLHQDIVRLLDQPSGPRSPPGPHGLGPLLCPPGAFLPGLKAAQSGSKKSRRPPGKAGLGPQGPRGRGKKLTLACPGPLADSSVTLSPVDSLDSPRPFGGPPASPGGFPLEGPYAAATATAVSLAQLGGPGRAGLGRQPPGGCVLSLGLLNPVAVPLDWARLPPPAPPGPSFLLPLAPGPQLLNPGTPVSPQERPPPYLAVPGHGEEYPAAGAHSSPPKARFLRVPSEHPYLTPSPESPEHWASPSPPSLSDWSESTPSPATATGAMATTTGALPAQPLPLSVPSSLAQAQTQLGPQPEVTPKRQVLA
# [20] = probe aEGFR binding to arrayed compounds – biochemical, biotinylated probe, 635/667 nm fluorescence, primary screen (AID 1097); details: small-molecule microarray, higher = more signal;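 also: probe is a biotinylated anti-EGFR antibody binding compounds printed on slides; score combines fluorescence near 667 nm and signal to noise of each spot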
Structure (SMILES),composite z-score [1],composite z-score [2],composite z-score [3],composite z-score [4],composite z-score [5],composite z-score [6],composite z-score [7],z-score [8],composite z-score [9],composite z-score [10],composite z-score [11],z-score [12],z-score [13],z-score [14],composite z-score [15],z-score [16],composite z-score [17],composite z-score [18],composite z-score [19],composite z-score [20]
O=C1O[C@@H](c2ccccc2)[C@@H](c2ccccc2)N2[C@@H](c3ccccc3OCCO)[C@]3(C(=O)Nc4ccc(C#CC5=CCCCC5)cc43)[C@@H](C(=O)Nc3nc4ccccc4s3)[C@H]12,-0.177,0.106,-0.0267,1.09,1.11,0.792,0.94,0.197 (inactive),0.438,-0.0346,1.56,1.37 (inactive),1.8 (inactive),2.58 (inactive),2.4,0.901 (inactive),0.123,0.82,0.993,0.0224
O=C(NCc1ccc(F)cc1)[C@H]1C[C@H]2C(=O)N[C@@H](Cc3ccccc3)C(=O)N2[C@H]1c1ccc(O)cc1,1.12,0.949,-0.185,-0.685,-0.878,-0.242,1.2,1.1 (inactive),-0.823,-0.0645,0.53,0.839 (inactive),0.247 (inactive),2.14 (inactive),2.34,0.675 (inactive),-0.118,0.223,-0.75,-0.268
CCOC(=O)C=Cc1cc([N+](=O)[O-])ccc1O,0.36,-0.11,-0.159,-0.239,-1,-0.306,0.358,2.07 (inactive),-0.31,0.0044,0.385,-1.21 (inactive),-0.201 (inactive),-1.62 (inactive),0.381,-0.828 (inactive),-0.088,-0.609,-0.465,-0.141
COC(=O)[C@@]1(Cc2ccccc2)[C@H]2c3cc(C(=O)N4CCCC4)n(Cc4nc5ccccc5[nH]4)c3C[C@H]2CN1C(=O)c1ccccc1,1.19,0.74,-0.0879,0.115,1.72,2.07,0.807,2.63 (inactive),1.65,0.507,1.54,-0.0672 (inactive),0.193 (inactive),1.63 (inactive),3.82,0.0607 (inactive),0.746,-0.192,1.11,0.13
CN1C(=O)C2C=CC(C(O)c3cc(C(F)(F)F)cc(C(F)(F)F)c3)N(N3CCCCC3)C2C1=O (stereo not given),0.104,-0.392,0.0173,0.395,1.41,0.416,0.892,0.215 (inactive),0.498,-0.335,1.34,1.69 (inactive),0.763 (inactive),1.63 (inactive),2.65,-0.627 (inactive),0.254,-0.297,0.688,0.153
O=C1[C@H]2C=C(Br)[C@H](C[C@@H]2OCCCCO)[C@@]12CO2,-0.441,-0.199,-0.116,0.0593,0.0769,-0.434,-0.0036,-0.636 (inactive),-0.241,-0.0237,-0.162,0.176 (inactive),-0.248 (inactive),0.93 (inactive),-0.99,-1.03 (inactive),-0.0778,-0.0486,0.221,-0.0409
CCCC[C@@H]1C[C@H]1[C@@H](NC(=O)c1ccco1)c1ccc(C(=O)OC)cc1,0.238,-0.0736,-0.124,0.286,-0.253,0.0609,-0.216,-0.0679 (inactive),0.285,0.379,0.488,-0.152 (inactive),-1.61 (inactive),0.06 (inactive),1.93,-1.53 (inactive),0.0258,-1.2,-0.64,-0.171
O=C(NCC(F)(F)F)[C@@H]1c2ccccc2C(=O)N(C2CCCCC2)[C@H]1c1ccc(CO)cc1,-0.176,-0.527,-0.116,0.0931,0.154,1.61,0.611,-1.46 (inactive),0.249,0.0505,0.311,0.936 (inactive),0.372 (inactive),0.963 (inactive),1.76,0.674 (inactive),-0.117,0.276,0.254,-0.0987
COc1ccc(C(O)C2C=CC3C(=O)NC(=O)C3N2Nc2ccccn2)c2ccccc12 (stereo not given),-0.37,0.184,0.0467,0.246,0.388,1,0.741,0.87 (inactive),0.119,-0.0994,-0.385,-0.327 (inactive),-0.0861 (inactive),0.188 (inactive),1.02,-0.794 (inactive),-0.132,-0.127,0.223,-0.107
O=C1C[C@]2(c3ccc([N+](=O)[O-])cc3)C(=O)N(CCN3CCOCC3)c3cc(CO)ccc3[C@H]2N1C1CCCCC1,0.526,-0.808,-0.162,-0.212,-0.309,1.37,-0.251,-1.88 (inactive),0.105,-0.121,1.47,-0.87 (inactive),0.0365 (inactive),-1.6 (inactive),1.1,0.668 (inactive),-0.0668,-0.283,-0.188,-0.112

# Reference: PubChem BioAssay
